Where “and” joins values, the source holds several entries; their conditions need not be identical. Identical values can stand only once. Inconclusive results are not listed. Where a call stands in place of a potency, no number is given. Calls of active or inactive are those of the source. Unless noted, the call rests on the fitted dose curve; in most records, active means well fitted curve in the direction sought with a large enough effect in the repeat runs; inconclusive means weak or mixed curves; inactive means no such curve, though single readings can be large; an effect the other way counts as inactive or inconclusive.
Legend:
[1] = molecular target: Acetylcholinesterase (Homo sapiens) (UniProt P22303); assay: Acetylcholinesterase (AChE) small molecule antagonists: enzyme-based qHTS assay (AID 1347397; calls by dose curve; further: nearly all actives have a fitted effect of over 55% in size); conditions: Potency: AChE enzyme activity inhibition
Chain of Acetylcholinesterase (Homo sapiens) (P22303 whole entry, looked up): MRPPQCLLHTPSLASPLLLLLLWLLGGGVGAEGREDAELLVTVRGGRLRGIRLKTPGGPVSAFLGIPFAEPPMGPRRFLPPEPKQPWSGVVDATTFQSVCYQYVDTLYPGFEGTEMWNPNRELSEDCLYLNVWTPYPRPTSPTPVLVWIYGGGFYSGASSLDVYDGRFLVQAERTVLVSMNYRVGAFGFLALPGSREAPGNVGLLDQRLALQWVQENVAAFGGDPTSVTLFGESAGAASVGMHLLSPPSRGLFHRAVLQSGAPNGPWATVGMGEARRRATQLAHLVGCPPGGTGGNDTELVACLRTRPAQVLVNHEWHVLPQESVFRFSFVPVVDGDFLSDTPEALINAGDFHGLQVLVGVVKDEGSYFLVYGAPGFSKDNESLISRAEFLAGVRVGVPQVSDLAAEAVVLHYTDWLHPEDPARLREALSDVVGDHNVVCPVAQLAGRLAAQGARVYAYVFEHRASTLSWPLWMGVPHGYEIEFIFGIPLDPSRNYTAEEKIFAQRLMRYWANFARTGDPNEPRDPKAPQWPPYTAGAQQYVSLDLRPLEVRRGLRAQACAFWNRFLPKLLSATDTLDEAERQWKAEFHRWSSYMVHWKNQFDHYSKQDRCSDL
Outline: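 Human recombinant acetylcholinesterase; substrate acetylthiocholine; thiocholine quantified with DTNB (colorimetric). Compound preincubation 30 min RT; reaction 10 min RT.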

[2] = molecular target: Acetylcholinesterase (Homo sapiens) (UniProt P22303); assay: Acetylcholinesterase (AChE) small molecule antagonists: fluorescence cell-based qHTS assay (AID 1347398; calls by dose curve; further: nearly all actives have a fitted effect of over 50% in size); conditions: Potency: AChE activity
Outline: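 Thiocholine generated from acetylthiocholine by SH-SY5Y cell AChE is detected with Thiolite Green (Ex/Em 490/520 nm) after 40 min at room temperature, following 30 min compound pretreatment at 37 C.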

[3] = molecular target: Acetylcholinesterase (Homo sapiens) (UniProt P22303); assay: Acetylcholinesterase (AChE) small molecule antagonists: enzyme-based qHTS assay with human liver microsomes (AID 1347399; calls by dose curve; further: nearly all actives have a fitted effect of over 60% in size); conditions: Potency: qHTS inhibition
Outline: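 Recombinant human AChE (50 mU/mL in the enzyme mix) and human liver microsomes (0.25 mg/mL final) were preincubated with compound and NADPH (0.25 mg/mL final) for 30 min at 37 C. Acetylthiocholine/DTNB was then added; thiocholine was read colorimetrically after 10 min at room temperature.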

[4] = molecular target: Cytochrome P450 2D6 (Homo sapiens) (UniProt P10635); assay: Cytochrome P450 Family 2 Subfamily D Member 6 (CYP2D6) small molecule antagonists: luciferase reporter qHTS assay (AID 1671196); further: nearly all actives have a fitted effect of over 50% in size; further: potency means the concentration at half of the fitted maximal effect
Chain of Cytochrome P450 2D6 (Homo sapiens) (P10635 whole entry, looked up): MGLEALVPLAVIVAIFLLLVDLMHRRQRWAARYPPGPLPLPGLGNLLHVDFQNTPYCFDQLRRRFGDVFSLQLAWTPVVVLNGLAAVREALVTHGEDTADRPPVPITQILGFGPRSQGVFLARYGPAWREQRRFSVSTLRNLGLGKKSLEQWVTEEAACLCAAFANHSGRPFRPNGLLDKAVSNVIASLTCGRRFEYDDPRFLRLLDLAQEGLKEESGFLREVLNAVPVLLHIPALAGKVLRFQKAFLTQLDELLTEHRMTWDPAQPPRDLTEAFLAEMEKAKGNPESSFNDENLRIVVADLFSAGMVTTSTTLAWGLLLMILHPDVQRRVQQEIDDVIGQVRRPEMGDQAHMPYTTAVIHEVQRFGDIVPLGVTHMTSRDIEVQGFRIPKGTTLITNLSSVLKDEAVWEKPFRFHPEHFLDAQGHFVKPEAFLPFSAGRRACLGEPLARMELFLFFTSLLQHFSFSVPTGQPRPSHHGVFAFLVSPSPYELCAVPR
Outline: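 Read-out is luminescence from luciferin formed by CYP2D6 turnover of a proluciferin substrate, recorded as relative luminescence units. Reactions ran 1 h at room temperature after NADPH regeneration solution was added.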

[5] = molecular target: Cytochrome P450 2C19 (Homo sapiens) (UniProt P33261); assay: Cytochrome P450 Family 2 Subfamily C Member 19 (CYP2C19) small molecule antagonists: luciferase reporter qHTS assay (AID 1671197); further: nearly all actives have a fitted effect of over 65% in size; further: potency means the concentration at half of the fitted maximal effect
Chain of Cytochrome P450 2C19 (Homo sapiens) (P33261 whole entry, looked up): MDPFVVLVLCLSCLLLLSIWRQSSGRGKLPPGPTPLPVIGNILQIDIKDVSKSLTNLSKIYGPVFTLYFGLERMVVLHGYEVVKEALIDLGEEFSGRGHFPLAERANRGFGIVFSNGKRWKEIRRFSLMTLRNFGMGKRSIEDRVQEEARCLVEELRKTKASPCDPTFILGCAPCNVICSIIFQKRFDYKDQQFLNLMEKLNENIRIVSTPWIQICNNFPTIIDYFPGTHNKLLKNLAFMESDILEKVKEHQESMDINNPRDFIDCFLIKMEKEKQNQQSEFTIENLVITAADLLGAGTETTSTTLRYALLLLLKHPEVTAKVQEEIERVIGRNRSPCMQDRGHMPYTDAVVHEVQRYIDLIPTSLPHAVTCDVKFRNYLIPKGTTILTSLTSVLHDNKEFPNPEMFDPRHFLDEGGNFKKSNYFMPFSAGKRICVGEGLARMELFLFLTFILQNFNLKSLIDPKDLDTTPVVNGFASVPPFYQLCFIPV
Outline: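 Light output is proportional to CYP2C19 activity: proluciferin substrate is converted to luciferin, then detected by a luciferin detection reagent that also stops the 1 h, 37C NADPH-driven reaction. Ketoconazole serves as positive control.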

[6] = molecular target: Cytochrome P450 2C9 (Homo sapiens) (UniProt P11712); assay: Cytochrome P450 Family 2 Subfamily C Member 9 (CYP2C9) small molecule antagonists: luciferase reporter qHTS assay (AID 1671198); further: nearly all actives have a fitted effect of over 50% in size; further: potency means the concentration at half of the fitted maximal effect
Chain of Cytochrome P450 2C9 (Homo sapiens) (P11712 whole entry, looked up): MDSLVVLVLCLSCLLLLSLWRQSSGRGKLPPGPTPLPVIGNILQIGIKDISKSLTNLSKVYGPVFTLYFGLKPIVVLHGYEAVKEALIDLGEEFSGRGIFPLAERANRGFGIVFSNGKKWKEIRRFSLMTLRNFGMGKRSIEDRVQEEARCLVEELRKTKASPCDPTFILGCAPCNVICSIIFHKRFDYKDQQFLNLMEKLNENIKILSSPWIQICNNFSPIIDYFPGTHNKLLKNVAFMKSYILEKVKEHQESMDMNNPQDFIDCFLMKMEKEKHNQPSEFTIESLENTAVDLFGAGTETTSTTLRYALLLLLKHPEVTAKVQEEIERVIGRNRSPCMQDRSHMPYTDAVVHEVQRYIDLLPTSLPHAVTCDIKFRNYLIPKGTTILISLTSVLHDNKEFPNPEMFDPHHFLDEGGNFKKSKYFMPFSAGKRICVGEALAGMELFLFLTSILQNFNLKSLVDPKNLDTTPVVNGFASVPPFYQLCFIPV
Outline: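 CYP2C9 activity was measured with a P450-Glo proluciferin substrate. Enzyme–substrate mix was held with compound for 10 min at room temperature, then NADPH regeneration solution was added for 1 h at 37C. Luciferin product was read as luminescence.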

[7] = molecular target: Cytochrome P450 1A2 (Homo sapiens) (UniProt P05177); assay: Cytochrome P450 Family 1 Subfamily A Member 2 (CYP1A2) small molecule antagonists: luciferase reporter qHTS assay (AID 1671199); further: nearly all actives have a fitted effect of over 50% in size; further: potency means the concentration at half of the fitted maximal effect
Chain of Cytochrome P450 1A2 (Homo sapiens) (P05177 whole entry, looked up): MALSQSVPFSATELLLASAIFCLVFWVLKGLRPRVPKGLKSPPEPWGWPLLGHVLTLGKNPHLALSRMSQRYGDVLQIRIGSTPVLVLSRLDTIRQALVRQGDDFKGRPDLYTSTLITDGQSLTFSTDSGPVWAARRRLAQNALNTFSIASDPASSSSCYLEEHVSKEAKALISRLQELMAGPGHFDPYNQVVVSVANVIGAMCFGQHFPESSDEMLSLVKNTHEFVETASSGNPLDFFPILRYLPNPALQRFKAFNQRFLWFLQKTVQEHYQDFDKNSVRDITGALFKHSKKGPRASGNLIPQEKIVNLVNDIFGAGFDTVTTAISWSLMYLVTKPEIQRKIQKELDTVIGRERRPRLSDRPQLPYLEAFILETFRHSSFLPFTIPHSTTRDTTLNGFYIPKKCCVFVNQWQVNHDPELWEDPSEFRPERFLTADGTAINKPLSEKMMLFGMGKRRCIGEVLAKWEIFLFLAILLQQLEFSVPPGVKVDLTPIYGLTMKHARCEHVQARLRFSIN
Outline: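 P450-Glo CYP1A2, 1536-well qHTS: enzyme/proluciferin substrate + cpd (DMSO), 10 min RT; NADPH regen, 1 h RT; detection reagent, 20 min; luminescence, RLU.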

[8] = molecular target: Voltage-gated inwardly rectifying potassium channel KCNH2 (Homo sapiens) (UniProt Q12809); assay: Human Ether-a-go-go-Related Gene (hERG) channel small molecule antagonists: fluorescence cell-based qHTS assay (AID 1671200); further: nearly all actives have a fitted effect of over 50% in size; further: potency means the concentration at half of the fitted maximal effect
Chain of Voltage-gated inwardly rectifying potassium channel KCNH2 (Homo sapiens) (Q12809 whole entry, looked up): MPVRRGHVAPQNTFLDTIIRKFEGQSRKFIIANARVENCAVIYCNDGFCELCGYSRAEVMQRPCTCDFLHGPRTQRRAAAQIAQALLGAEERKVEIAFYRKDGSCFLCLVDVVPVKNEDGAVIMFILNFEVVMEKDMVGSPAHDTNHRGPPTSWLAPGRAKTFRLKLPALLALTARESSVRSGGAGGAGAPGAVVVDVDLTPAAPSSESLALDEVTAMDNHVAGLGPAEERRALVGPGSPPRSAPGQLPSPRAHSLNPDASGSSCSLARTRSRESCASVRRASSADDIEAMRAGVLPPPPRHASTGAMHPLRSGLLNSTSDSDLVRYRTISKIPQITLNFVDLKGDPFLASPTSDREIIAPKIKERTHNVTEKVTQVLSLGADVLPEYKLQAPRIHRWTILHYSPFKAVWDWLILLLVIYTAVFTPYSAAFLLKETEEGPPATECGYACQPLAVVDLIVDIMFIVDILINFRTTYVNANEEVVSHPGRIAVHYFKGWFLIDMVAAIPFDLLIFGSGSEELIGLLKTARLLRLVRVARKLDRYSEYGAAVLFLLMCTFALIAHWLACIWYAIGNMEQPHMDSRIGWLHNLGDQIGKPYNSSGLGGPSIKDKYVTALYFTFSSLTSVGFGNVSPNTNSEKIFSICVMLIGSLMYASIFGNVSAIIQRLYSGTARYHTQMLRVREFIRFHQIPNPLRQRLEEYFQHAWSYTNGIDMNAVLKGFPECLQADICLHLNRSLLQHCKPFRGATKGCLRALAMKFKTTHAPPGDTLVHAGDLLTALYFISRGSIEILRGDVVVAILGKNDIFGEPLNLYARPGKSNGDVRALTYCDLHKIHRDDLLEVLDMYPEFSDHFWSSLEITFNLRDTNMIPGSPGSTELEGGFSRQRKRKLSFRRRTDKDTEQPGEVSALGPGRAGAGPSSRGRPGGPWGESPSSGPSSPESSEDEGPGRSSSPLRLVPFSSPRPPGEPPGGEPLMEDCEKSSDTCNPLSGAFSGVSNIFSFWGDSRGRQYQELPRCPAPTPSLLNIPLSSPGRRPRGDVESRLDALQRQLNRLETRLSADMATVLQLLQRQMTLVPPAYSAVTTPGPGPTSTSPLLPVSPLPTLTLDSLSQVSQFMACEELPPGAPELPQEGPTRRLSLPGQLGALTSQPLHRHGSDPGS
Outline: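 Kinetic two-minute fluorescence traces, sampled at 1 s, were collected following thallium stimulus of U2OS cells (1000 per well) that had been cultured overnight at 37 C and loaded with FluxOR II.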

[9] = molecular target: Cytochrome P450 3A4 (Homo sapiens) (UniProt P08684); assay: Cytochrome P450 Family 3 Subfamily A Member 4 (CYP3A4) small molecule antagonists: luciferase reporter qHTS assay (AID 1671201); further: nearly all actives have a fitted effect of over 50% in size; further: potency means the concentration at half of the fitted maximal effect
Chain of Cytochrome P450 3A4 (Homo sapiens) (P08684 whole entry, looked up): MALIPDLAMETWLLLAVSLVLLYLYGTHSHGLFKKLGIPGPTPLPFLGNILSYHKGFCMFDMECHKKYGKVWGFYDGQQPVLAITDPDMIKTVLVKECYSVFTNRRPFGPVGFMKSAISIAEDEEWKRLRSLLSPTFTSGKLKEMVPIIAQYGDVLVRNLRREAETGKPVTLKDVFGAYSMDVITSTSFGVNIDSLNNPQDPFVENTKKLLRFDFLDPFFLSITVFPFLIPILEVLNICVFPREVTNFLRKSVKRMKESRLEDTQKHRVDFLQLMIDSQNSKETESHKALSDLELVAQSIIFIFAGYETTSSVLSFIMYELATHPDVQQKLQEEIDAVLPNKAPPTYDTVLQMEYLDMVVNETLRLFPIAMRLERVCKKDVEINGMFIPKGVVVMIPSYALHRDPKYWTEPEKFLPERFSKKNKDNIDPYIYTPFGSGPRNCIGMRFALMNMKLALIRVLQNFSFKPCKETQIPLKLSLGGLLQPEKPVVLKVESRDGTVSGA
Outline: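 Proluciferin-to-luciferin conversion by CYP3A4, NADPH-regenerated, 1 h RT; luminescence read as RLU. Ketoconazole as control.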

| Structure (SMILES) | Potency [1] | Potency [2] | Potency [3] | Potency [4] | Potency [5] | Potency [6] | Potency [7] | Potency [8] | Potency [9] |
| --- | --- | --- | --- | --- | --- | --- | --- | --- | --- |
| CCC(OC(C)=O)C(CC(C)NC)(c1ccccc1)c1ccccc1 (stereo not drawn) | inactive | inactive | inactive | 14.3 µM (active) | 32 µM (active) | inactive | inactive | 8.78 µM (active) | – |
| CC1=C2C[C@H]3[C@@H](CC=C4C[C@@H](O)CC[C@@]43C)[C@@H]2CC[C@]12O[C@@H]1C[C@H](C)CN[C@H]1[C@H]2C | inactive | inactive | inactive | inactive | inactive | inactive | inactive | inactive | inactive |
| ClCBr | inactive | inactive | inactive | inactive | inactive | inactive | inactive | inactive | inactive |
| O=Cc1ccccc1 | inactive | inactive | inactive | inactive | inactive | inactive | inactive | inactive | inactive |
| N#Cc1c[nH]cc1-c1cccc2c1OC(F)(F)O2 | inactive | inactive | inactive | inactive | 5.64 µM (active) | 20 µM (active) | 1.59 µM (active) | inactive | inactive |
| C[C@H]1[C@H](c2ccc(Cl)cc2)SC(=O)N1C(=O)NC1CCCCC1 | inactive | inactive | inactive | inactive | 5.03 µM (active) | 10 µM (active) | 35.6 µM (active) | 38.9 µM (active) | 7.96 µM (active) |
| C#CCC1=C(C)C(OC(=O)C2C(C=C(C)C)C2(C)C)CC1=O (stereo not drawn) | inactive | inactive | inactive | 39.7 µM (active) | 4.99 µM (active) | 12.5 µM (active) | 25 µM (active) | 43.4 µM (active) | 8.88 µM (active) |
| C#CC1(O)CCCCC1 | inactive | inactive | inactive | inactive | inactive | inactive | inactive | inactive | inactive |
| CCCCc1ccccc1 | inactive | inactive | inactive | inactive | inactive | inactive | inactive | inactive | inactive |
| C[C@]12C/C(=C/O)C(=O)C[C@@H]1CC[C@@H]1[C@@H]2CC[C@@]2(C)[C@H]1CC[C@]2(C)O | inactive | inactive | inactive | inactive | inactive | 35.9 µM (active) and 27.5 µM (active) | inactive | inactive | – |
| CC(C)N(C(=O)SC/C(Cl)=C/Cl)C(C)C | inactive | inactive | inactive | inactive | 3.19 µM (active) | 31.9 µM (active) | – | – | – |
| CO/N=C(/C1=NOCCO1)c1ccccc1Oc1ncnc(Oc2ccccc2Cl)c1F | inactive | inactive | inactive | inactive | 7.96 µM (active) | 11.2 µM (active) | 25.2 µM (active) | inactive | – |
| CC1CCCC1 | inactive | inactive | inactive | inactive | 17.6 µM (active) | 8.8 µM (active) | 39.3 µM (active) | inactive | 27.8 µM (active) |
| CN=C=O | inactive | inactive | inactive | 57.2 µM (active) | inactive | inactive | 36.1 µM (active) | inactive | inactive |
| Nc1cc(Cl)ccc1Cl | inactive | inactive | inactive | inactive | inactive | inactive | 31.5 µM (active) | inactive | – |
| Brc1ccc(Oc2ccc(Br)cc2Br)c(Br)c1 | inactive | inactive | inactive | inactive | 0.142 µM (active) | 12.6 µM (active) | 12.6 µM (active) | inactive | inactive |
| CCN(CC)CCc1c[nH]c2ccccc12 | inactive | inactive | inactive | 5.26 µM (active) | inactive | inactive | 52.6 µM (active) | inactive | inactive |
| [O-][Cl+3]([O-])([O-])O | inactive | inactive | inactive | inactive | inactive | inactive | inactive | inactive | inactive |
| CCCCN(CCCC)C(=S)S | inactive | inactive | inactive | 1.59 µM (active) | inactive | – | – | – | – |
| O=C1C2(Cl)C3(Cl)C4(Cl)C(Cl)(Cl)C5(Cl)C3(Cl)C1(Cl)C5(Cl)C24Cl (stereo not drawn) | inactive | inactive | inactive | inactive | 622 nM (active) and 961 nM (active) | 5.55 µM (active) and 6.06 µM (active) | inactive | 12.1 µM (active) and 14.8 µM (active) | 2.78 µM (active) and 3.41 µM (active) |
| CCCCC/C=C\C/C=C\C/C=C\C/C=C\CCCC(=O)NCC(=O)O | inactive | inactive | inactive | 15.5 µM (active) | inactive | 13.8 µM (active) | inactive | inactive | inactive |

Reference: PubChem BioAssay (Tox21)
